# Results as given in PubChem BioAssay (NCI).
# The panel holds about 83,000 compounds, 20% with a hit somewhere; the sample as a whole holds those more often.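 Activity criterion: percent growth below 10, measured after cells in 96-well plates were exposed to a single compound concentration for 48 hours.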 Values without a mark were called inactive. The source made the active and inactive calls.
# What was measured:
# Test in all cases: NCI-60 one-dose screen, 48 h (100 = growth as untreated, 0 = no growth, -100 = all killed)
# Details in all cases: 10 µM unless noted
# NCI-H23 lung = test system: NCI-H23 lung
# NCI-H226 lung = test system: NCI-H226 lung
# NCI-H322M lung = test system: NCI-H322M lung
# HOP-62 NSCLC = test system: HOP-62 NSCLC
# NCI-H460 lung = test system: NCI-H460 lung
# HOP-92 NSCLC = test system: HOP-92 NSCLC
# NCI-H522 lung = test system: NCI-H522 lung
# A549/ATCC NSCLC = test system: A549/ATCC NSCLC
# 786-0 renal = test system: 786-0 renal
# COLO 205 colon = test system: COLO 205 colon
# DU-145 prostate = test system: DU-145 prostate
# K-562 leukemia = test system: K-562 leukemia
# MALME-3M melanoma = test system: MALME-3M melanoma
# MDA-MB-231 breast = test system: MDA-MB-231 breast
# RXF 393 renal = test system: RXF 393 renal
# SF-268 CNS = test system: SF-268 CNS
# SF-295 CNS = test system: SF-295 CNS
# SF-539 CNS = test system: SF-539 CNS
# UACC-257 melanoma = test system: UACC-257 melanoma
# M14 melanoma = test system: M14 melanoma
SMILES,growth (NCI-H23 lung),growth (NCI-H226 lung),growth (NCI-H322M lung) [%],growth (HOP-62 NSCLC),growth (NCI-H460 lung),growth (HOP-92 NSCLC),growth (NCI-H522 lung),growth (A549/ATCC NSCLC) [%],growth (786-0 renal),growth (COLO 205 colon),growth (DU-145 prostate) [%],growth (K-562 leukemia),growth (MALME-3M melanoma),growth (MDA-MB-231 breast) [%],growth (RXF 393 renal),growth (SF-268 CNS) [%],growth (SF-295 CNS),growth (SF-539 CNS),growth (UACC-257 melanoma) [%],growth (M14 melanoma) [%]
CCSc1nc(Cl)c(C#N)c(-c2ccc(F)cc2)n1,95.6%,94.3%,92,106%,103%,99%,92.8%,87.3,98.9%,106%,104,37.7%,106%,105,103%,94.9,97.7%,92.7%,93.8,82.3
COc1cc(C)ccc1Oc1nc(Nc2ccc(N3CCOCC3)cc2)ncc1N=Cc1cc(C(F)(F)F)cc(C(F)(F)F)c1,70.4%,55.4%,79.7,61.1%,44.6%,67.8%,27.3%,70,76.6%,68.3%,83.7,37.7%,91.7%,82.9,38.4%,69,75.8%,73.8%,79.2,77.7
c1ccc2nc(N3CCOCC3)c(N3CCCCC3)nc2c1,95.6%,95.8%,95.9,94.1%,105%,84.5%,85.3%,96.9,102%,110%,111,90.5%,92.1%,97,98%,95.2,97.2%,99%,103,105
CCOC(=O)C(=Cc1c(-c2ccccc2)[nH]c2ccccc12)C(=O)OCC,50.7%,60.1%,81.3,75.9%,21.5%,-5.04% (active),-33.7% (active),40.3,90.4%,58.7%,58.7,-6.49% (active),95.5%,63.3,51.9%,60.7,-10.2% (active),88.1%,44.3,47.8
COc1cc(F)c(-c2nc3c(C)cccc3n2Cc2c(F)cccc2F)c(F)c1,79.8%,88.7%,87.5,83.3%,77.8%,81.3%,73.4%,69.1,85.7%,98%,108,76.2%,79.5%,89.2,97.8%,84.3,79.9%,101%,76.2,86.3
NC[C@@H]1CCN(c2cc3c(cc2F)c(=O)n(N)c(=O)n3Cc2ccc(-c3ccccc3)cc2)C1,87.2%,91.1%,96.8,77.4%,99.7%,73.6%,68.8%,89.6,66.2%,88.6%,102,-44% (active),121%,89.7,74.7%,83.1,96.5%,90%,112,68.8
O=C(Nc1nc(-c2ccccc2Cl)cs1)c1cc(-c2ccc(Br)cc2)nc2ccccc12,14.3%,37.5%,70.4,52.6%,45.9%,21.4%,4.64% (active),37.5,75.3%,67.2%,69.3,23.5%,75.1%,27.3,59%,66.4,34.4%,76.1%,29.5,62.5
O=C1NC(SCc2ccc(F)cc2)=N/C1=C/c1cccc(OCc2ccc(Cl)cc2)c1,57.6%,-7.92% (active),50.3,45.9%,11.8%,68%,67.5%,26.2,-33.3% (active),55.3%,80.6,58.5%,88.1%,18.3,55%,74.3,-33.6% (active),14.1%,95.8,63.9
O=C(/C(=C/c1ccc([N+](=O)[O-])cc1)SCc1ccccc1)c1ccc(Cl)cc1,70.9%,68.4%,105,80.3%,87.4%,71.1%,41.4%,82.7,86.9%,70.3%,79.3,5.41% (active),85.3%,54.8,67.3%,86.5,90.3%,94.3%,90.2,67.3
COc1ccc2c(c1)Oc1nc(N)c(C#N)c(N)c1C2Sc1ccc(SC)cc1 (stereo not given),44.1%,75.6%,77.4,100%,58%,18.4%,-81.5% (active),85.7,8.66% (active),-3.1% (active),46.2,2.45% (active),-22.5% (active),10.5,-54.8% (active),61.4,80.8%,14.7%,67.3,27.6
O=C1NCc2ccc3c(-c4cccc(Cl)c4)c[nH]c3c21,35.5%,89.6%,47.6,22.7%,12.9%,52.7%,1.89% (active),15.8,31.4%,-27% (active),23.3,10.6%,65.9%,47.6,-3.81% (active),52.6,7.18% (active),-15.8% (active),35.6,15.9
Cc1nccc2c3ccc(OCc4cn(-c5ccc(Br)cc5)nn4)cc3n(CC(C)C)c12,40.1%,58.1%,90.6,65.8%,44.3%,16.4%,26.5%,41.1,28.5%,15.1%,76,14.8%,51.1%,46.9,46.1%,68.4,40%,61.4%,27.3,42.6
O=C(CCc1nnc2sc(OCc3ccccc3)nn12)c1nc2ccc([N+](=O)[O-])cc2[nH]1,84.6%,94.8%,93.3,102%,105%,106%,79.2%,94.3,108%,99.5%,103,87.7%,96.1%,95.7,123%,94.5,97%,98.4%,106,102
CC1=C(CCCOC(=O)NCCCl)C2=C(C)C3(CC3)[C@@](C)(O)C(=O)C2=C1,-0.524% (active),70%,41.1,-3.61% (active),3.59% (active),8.91% (active),26.6%,17.9,11.6%,3.83% (active),12.4,85.9%,34.6%,44.8,-69.2% (active),14.1,1.44% (active),42.6%,48.5,17.9
C=C1C(=O)O[C@H]2[C@H]1CC/C(COC(=O)Nc1nc3ccccc3[nH]1)=C\CC[C@@]1(C)O[C@@H]21,70.9%,79.8%,105,89.9%,91.4%,50.4%,-27.2% (active),95.5,80%,17.3%,36.3,13.5%,48.6%,66.1,30.6%,94.3,107%,61.1%,76.2,46.4
N#Cc1c(-c2ccc(Cl)cc2)cc(-c2cc3ccccc3o2)nc1SCC(=O)c1ccc(Cl)cc1,91.7%,102%,104,91.4%,107%,83.7%,97.5%,111,97.2%,106%,121,118%,90.6%,95.5,116%,99.3,90.1%,112%,112,96.9
